High-throughput results (PubChem)
CHT inh: inhibitors of human choline transporter CHT. 310,000 compounds, 0.86% hits. B-score at 10 µM. CHT-expressing cells, membrane potential dye, choline response; active compounds read low. AID 488975, 2010;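 active = B-score over 3 SD under the library average, and starting fluorescence ratio not unusually high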;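 note: choline stimulus applied at its EC90 after an EC20 pre-addition; B-score computed on integrated fluorescence ratio after choline addition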
TAG inh: inhibitors of triacylglycerol accumulation, primary screen, cell-based, uHTS, fluorescence, H9c2 | inhibition, % at 12.5 µM | AID 651582, 2012 | 230,000 compounds, 0.66% hits | H9c2 cells, Nile Red lipid (TAG) fluorescence; cells loaded with 200 µM oleic acid;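 active = pattern-corrected inhibition of lipid staining of at least 50% with the nuclear-stain viability signal not falling by more than 50%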;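 note: 0% = DMSO wells and 100% = triacsin C control wells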
Kir21 inh: inhibitors of mouse Kir2.1 inward-rectifier potassium channel | HEK293-Kir2.1, FluxOR thallium flux fluorescence; active compounds read low | B-score at 10 µM | AID 1672, 2009 | 310,000 compounds, 0.85% hits;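 active = fluorescence ratio B-score at or below minus 3 SD of library scores, with starting-brightness B-score within 2 SD, cut at about -4.2 in these data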;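 note: channel flux triggered by added potassium and thallium sulfate stimulus; B-score of peak minus minimum fluorescence over baseline after thallium stimulus; more negative B-score means stronger Kir2.1 block with less thallium influx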
Target sequence (P35561 whole entry, looked up): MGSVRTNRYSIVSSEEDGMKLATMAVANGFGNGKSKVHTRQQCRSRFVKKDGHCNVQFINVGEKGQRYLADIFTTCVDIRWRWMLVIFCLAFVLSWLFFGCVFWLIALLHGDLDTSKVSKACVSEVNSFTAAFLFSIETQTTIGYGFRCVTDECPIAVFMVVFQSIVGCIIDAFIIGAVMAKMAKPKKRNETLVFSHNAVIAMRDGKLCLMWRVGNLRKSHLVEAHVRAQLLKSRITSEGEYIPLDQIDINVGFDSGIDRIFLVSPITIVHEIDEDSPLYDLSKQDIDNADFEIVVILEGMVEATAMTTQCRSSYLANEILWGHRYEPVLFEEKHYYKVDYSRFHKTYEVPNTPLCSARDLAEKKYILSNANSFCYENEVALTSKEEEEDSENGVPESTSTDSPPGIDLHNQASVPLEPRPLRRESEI
CHT PAM: CHT positive allosteric modulators, primary screen, cell-based, membrane potential dye, choline EC20. High affinity choline transporter 1 (Homo sapiens), Q9GZV3. CHT-expressing cells; active compounds read high; LV-AA mutant CHT in HEK293 cells. B-score at 10 µM. 310,000 compounds, 0.49% hits. AID 488977, 2010;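 active = initial fluorescence not abnormally high and integrated response B-score, plate-corrected, over 3 SD above library mean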
CHT activ conf: CHT activators, confirmation, cell-based, membrane potential dye, duplicate; shares compounds with CHT PAM; CHT-expressing cells, membrane potential dye fluorescence (FDSS); % of choline EC20–EC90 response window; HEK293 expressing CHT LV-AA mutant; choline added at its EC20; activation, % at 10 µM; 2,500 compounds, 91% hits; AID 504833, 2011;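 active = primary screen active, with duplicate mean activation above negative control mean plus 3 SD, cut at about 11% in these data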
HEK293 MP dye: membrane potential response in parental HEK293 cells, counter-screen for CHT activator project, cell-based, membrane potential dye; 2,500 compounds, 62% hits; shares compounds with CHT PAM; ratio readout change at 10 µM, hits read low; membrane potential dye fluorescence (FDSS); measured after EC20 choline addition;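 active = duplicate-averaged ratio beyond 3 SD from buffer wells, up or down, though filed actives are nearly all decreases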
The depositor's hits bear a star; i = inactive; nt = no result shown. In the library only some 2% were active in any assay of this set; here they are far more common.

SMILES	CHT inh	TAG inh	Kir21 inh	CHT PAM	CHT activ conf	HEK293 MP dye
Cc1ccccc1-n1c(SCC(=O)c2c(N)n(C)c(=O)n(C)c2=O)nc2sc3c(c2c1=O)CCCC3	i	nt	0.62	i	nt	nt
CN(Cc1cccc(F)c1)C(=O)C(c1ccccc1)c1ccccc1	i	nt	-0.27	6.5*	6	i
CCN(C(=O)c1ccc(NC(=O)c2ccco2)cc1)c1ccccc1	i	20	0.46	i	nt	nt
C/C(=N/NC(=O)CSc1nc2ccccc2n1C)c1ccco1	i	-12	-0.06	i	nt	nt
O=C(Nc1ccc([N+](=O)[O-])cc1)c1cc(Cl)sc1Cl	i	nt	-0.79	i	nt	nt
NNC(=O)c1ccc(-c2cccc([N+](=O)[O-])c2)o1	i	3	-0.84	i	15*	-23*
Cc1ccc(Cn2c(SCCN3CCCCC3)nc3c2c(=O)[nH]c(=O)n3C)cc1	i	14	-0.2	6.5*	53*	-50*
COc1ccc(CN2CCC(N(CCc3ccccc3)Cc3ccccc3)CC2)c(OC)c1	i	35	-4.7*	i	22*	i
CCN(CC)CCNC(=O)c1cc2c(-c3ccc(Cl)cc3)nn(C)c2s1	i	65*	-1.4	9.9*	33*	-21*
CC(C)(C)OC(=O)n1cc(C(=O)c2ccccc2O)cn1	i	nt	1.2	i	nt	nt
O=C(Oc1cccnc1)c1ccco1	i	3	0.2	i	nt	nt
CCN1CCc2nc(NC(=O)C(c3ccccc3)c3ccccc3)sc2C1	i	nt	0.06	i	17*	i
COc1ccc(C(OCC(O)CNC(C)c2ccccc2)c2ccc(OC)cc2)cc1 (configuration not stated)	i	nt	-3	i	nt	nt
c1ccc(N2CCN(c3ccc4nncn4n3)CC2)nc1	i	14	1.6	9.7*	66*	-58*
CC1CCCc2sc3ncn(N)c(=N)c3c21 (configuration not stated)	i	9	0.53	7.1*	52*	-50*
Cc1csc2c(C#N)c(=O)c3c(n12)CCC3	i	nt	-0.27	6.6*	49*	-41*
Cc1cc(C)c2c(CN3CCN(C)CC3)cc(=O)oc2c1	i	nt	-1.1	i	46*	-42*
FC(F)Sc1ccc(-n2cc(-c3ccccc3)[n+]3c2CCC3)cc1	i	nt	-0.05	i	21*	-40*
Cn1ccc(NC(=O)Nc2cccc([N+](=O)[O-])c2)n1	i	nt	2.4	i	nt	nt
CN(CC(=O)Nc1ccccc1Br)CC(=O)Nc1ccccc1C(F)(F)F	i	nt	0.31	i	nt	nt
CCN(CC)CCCN=C1N[C@@H](c2cccc(C(F)(F)F)c2)C(C(=O)OC)=C(C)N1CC	nt	8	nt	nt	nt	nt
COc1ccc(-c2nnc(NC(=O)C3CCCN3S(=O)(=O)c3cccs3)o2)cc1 (configuration not stated)	i	-30	-0.25	i	nt	nt
O=C(NC1CCCC1)C(c1ccc(F)cc1)N(Cc1ccc(F)cc1)C(=O)c1ccn[nH]1 (configuration not stated)	i	nt	-0.26	i	25*	i
C[C@@H]1CN([C@H](C)CO)C(=O)c2cc(NC(=O)Nc3cccc4ccccc34)ccc2O[C@H]1CN(C)Cc1ccc(C(F)(F)F)cc1	nt	10	nt	nt	nt	nt
CCOC(=O)c1c[nH]c2c(Cl)ccc(Cl)c2c1=O	i	-2	2.1	7.2*	69*	-64*
SMILES	CHT inh	TAG inh	Kir21 inh	CHT PAM	CHT activ conf	HEK293 MP dye
O=C(N/N=C/c1ccc2cccnc2c1)c1ccco1	i	5	1.3	i	37*	i
Cc1cc(N2CCCCC2)nc2ccccc12	i	-1	-1.1	i	nt	nt
Cc1cc(=O)oc2cc(OCC(=O)OCC(=O)NC3CC3)ccc12	i	10	-1.7	i	nt	nt
Cn1c(=O)[nH]c(=O)c2c1nc(N1CCCCC1)n2CCSc1ncccn1	i	11	nt	8*	18*	-24*
C[C@@]12CCC=C[C@H]1[C@H](c1ccccc1Br)N(Cc1ccccc1)C2=O	nt	-32	nt	nt	nt	nt
CCOc1cc(N2CCOCC2)c(OCC)cc1NC(=O)COC(=O)c1ccc(Cl)cc1N	nt	22	nt	nt	nt	nt
Cc1ccc(SC(C)C(=O)Nc2ccccc2-c2ccccc2)cc1 (configuration not stated)	i	nt	-6.9*	i	7	i
CCCCNC(=O)NCCN1CCOCC1	i	6	-0.31	i	nt	nt
CC[C@@H](Nc1ncnc2c1oc1ccccc12)C(=O)O	i	5	-1.9	i	nt	nt
COc1ccc(Nc2c(-c3ccc(C)cc3)nc3cnccn23)cc1	i	-7	-1.2	i	49*	-28*
O=[N+]([O-])c1cccc(/C=N/Nc2nccnc2Cl)c1	i	nt	1.6	6.2*	41*	-37*
COc1cc(OC)c2nc(C)c3c(c2c1)N(c1ccc(O)cc1)CC3	i	25	-2.5	6.4*	34*	-42*
CN1N=C2c3ccccc3CCCC2C1c1ccc(F)cc1 (configuration not stated)	i	-19	-0.6	i	nt	nt
CCC(CC)C(=O)Nc1nnc(S(=O)(=O)Nc2ccc(OC)cc2)s1	i	nt	1.2	i	nt	nt
O=C1c2cnc3nc(SCc4ccc(Cl)cc4)nn3c2CC2c3ccccc3CCN12 (configuration not stated)	i	4	-0.63	6.9*	-2	i
COc1cccc(C(=O)Nc2ccc3nc(N4CCOCC4)cc(C)c3c2)c1	i	19	-0.69	6.8*	42*	-43*
CCc1nc2ccc(C(=O)NCCN3CCCC3)cn2c1N(C)Cc1ccc(OC)cc1	nt	-11	nt	nt	nt	nt
COc1cccc(NC(=O)CN(C)C(=O)CSCC(=O)Nc2ccc(C)cc2)c1	nt	-3	nt	nt	nt	nt
O=C(CSCc1cnn(-c2ccccc2)c1-n1cccc1)NCCN1CCOCC1	i	43	-1.3	i	nt	nt
Cc1ccc(C(C(=O)NC2CCCC2)N(Cc2ccco2)C(=O)CCC(=O)Nc2cc(C)on2)cc1 (configuration not stated)	i	35	0.49	6.4*	-1	i
COc1ccc(-c2sc3cc4c(cc3c2C#CCO)OCO4)cc1	nt	-46	nt	nt	nt	nt
